We go through nine compounds from PubChem BioAssay (Tox21).

A number with no mark means an inactive call. Records with an inconclusive call do not appear. Active and inactive are the calls of the source. Unless noted, calls come from the whole dose curve; as a rule, active = well fitted curve in the direction sought with a large enough effect in the repeat runs; inconclusive = weak or mixed curves; inactive = no such curve, though single readings can be large; an effect the other way counts as inactive or inconclusive.

The target in assay [1] is Thyrotropin-releasing hormone receptor (Homo sapiens) (UniProt P34981). Nature of the assay: qHTS assay to identify small molecule agonists of the thyrotropin-releasing hormone receptor (TRHR) signaling pathway (AID 1346891; calls by dose curve; note: potency is the fitted concentration of half-maximal effect;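 for activation: HEK293 cells expressing TRHR with calcium dye readout; series mostly up to about 58 µM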). In a few lines: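 Compounds were tested as agonists at 15 concentrations, in triplicate, on TRHR-Hek293 cells; calcium-sensitive dye fluorescence was recorded for 3 min following addition.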
(In general: Quantitative high-throughput screening tests each substance at several concentrations.)

The nature of assay [2]: Human pregnane X receptor (PXR) small molecule agonists, qHTS cell viability counter screen (AID 1346977). Note: nearly all actives have a fitted effect of over 50% in size. The gist of the method: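 Viability counter screen: CellTiter-Fluor signal in PXR-Luc HepG2 cells, 24hr compound exposure, 37C, 5% CO2.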
Assay [3] in a line: Caspase-3/7 induction in HepG2 cells by small molecules, qHTS assay (AID 1346978). Note: nearly all actives have a fitted effect of over 15% in size. In a few lines: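 Wild-type HepG2 cells (2,000/well) were settled 5 h at 37 C, 5% CO2, then exposed to compounds in DMSO for 17 h. Caspase-3/7 activity was read by luminescence 30 min after adding Caspase-Glo 3/7 reagent at room temperature.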
Assay [4] can be described thus: Caspase-3/7 induction in CHO-K1 cells by small molecules, qHTS cell viability counter screen (AID 1346979). Note: nearly all actives have a fitted effect of over 35% in size. The gist of the method:
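Viability readout by fluorescence (CellTiter-Fluor) on wild-type CHO-K1 cells exposed for 16hr at 37C and 5% CO2 to compounds delivered in DMSO; reagent incubated 1hr before reading.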

Assay [5] is described as follows: Caspase-3/7 induction in CHO-K1 cells by small molecules, qHTS assay (AID 1346980). Note: nearly all actives have a fitted effect of over 15% in size. The gist of the method:
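Wild-type cells were seeded at 1,500 per well and settled 5 hr at 37 C, 5% CO2, then exposed to DMSO-dissolved compounds for 17 hr. Caspase-Glo 3/7 reagent was added, and luminescence was read after 30min at room temperature.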

Assay [6] is described as follows: Caspase-3/7 induction in HepG2 cells by small molecules, qHTS cell viability counter screen (AID 1346981). Note: series mostly up to about 92 µM; nearly all actives have a fitted effect of over 30% in size. In a few lines:
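Fluorescence read-out of live-cell protease activity (CellTiter-Fluor) after 1 hr with reagent. This was measured in the same wells as the caspase-3/7 luminescence, on HepG2 cells exposed to DMSO-dissolved compounds for 16 hr at 37 C.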

Assay [7] deals with Nuclear receptor subfamily 1 group I member 2 (Homo sapiens) (UniProt O75469). Nature of the assay: Human pregnane X receptor (PXR) small molecule agonists, qHTS assay (AID 1346982). Note: nearly all actives have a fitted effect of over 35% in size. Note: potency is the fitted concentration of half-maximal effect. The gist of the method: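 HepG2 PXR-Luc reporter line, 5% charcoal-stripped FBS; 5 hr pre-incubation, compound (DMSO) 24 hr at 37 C/5% CO2; ONE-Glo 30 min RT; luminescence read-out.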
Assay [8] addresses Nuclear receptor subfamily 1 group I member 2 (Rattus norvegicus) (UniProt Q9R1A7). Nature of the assay: Rat pregnane X receptor (rPXR) activation by small molecules, qHTS assay (AID 1346983). Note: nearly all actives have a fitted effect of over 20% in size. The note with it: rPXR luciferase reporter cells, One-Glo luminescence, 24 h; max activation: hits give high values. The gist of the method:
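Cell-based rPXR luciferase reporter assay, 2,000 cells per well, rested 5hr at 37 C before compound addition in DMSO, then 24 hr at 37 C. One-Glo reagent was added and luminescence read after 30 min at room temperature.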

Assay [9] deals with Nuclear receptor subfamily 1 group I member 2 (Homo sapiens) (UniProt O75469). Nature of the assay: CYP3A4 induction through human pregnane X receptor (PXR) by small molecules, qHTS assay (AID 1346984). Note: nearly all actives have a fitted effect of over 40% in size. Note: potency is the fitted concentration of half-maximal effect. In a few lines: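 HepG2-derived DPX-2 line carrying PXR plus a CYP3A4-promoter luciferase reporter; cells plated 5 hr, compound-exposed 24 hr at 37C. CYP3A4 activity probed with 3uM (final) Luciferin-IPA for 3hr, then luciferase read after One-Glo.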

The target is the same in assay [10]. Nature of the assay: Human pregnane X receptor (PXR) activation by small molecules, qHTS assay (AID 1346985). Note: nearly all actives have a fitted effect of over 40% in size. Note: potency is the fitted concentration of half-maximal effect. The gist of the method:
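DPX-2 cells (HepG2 co-transfected with a PXR response element and a CYP3A4-promoter luciferase construct) were seeded at 2,000 per well, rested 5 hr at 37C, then exposed to DMSO-dissolved compounds for 24 hr. Activation was read as luciferase luminescence.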

Assay [11] deals with Cytochrome P450 2C9 (Homo sapiens) (UniProt P11712). Nature of the assay: Cytochrome P450 Family 2 Subfamily C Member 9 (CYP2C9) small molecule antagonists: luciferase reporter qHTS assay (AID 1671198). Note: nearly all actives have a fitted effect of over 50% in size. Note: potency is the fitted concentration of half-maximal effect. The gist of the method: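 CYP2C9 activity was measured with a P450-Glo proluciferin substrate. Enzyme–substrate mix was held with compound for 10 min at room temperature, then NADPH regeneration solution was added for 1 h at 37C. Luciferin product was read as luminescence.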
On the technique in general: A reporter such as luciferase makes a cellular process visible.

In assay [12] the target is Cytochrome P450 1A2 (Homo sapiens) (UniProt P05177). Nature of the assay: Cytochrome P450 Family 1 Subfamily A Member 2 (CYP1A2) small molecule antagonists: luciferase reporter qHTS assay (AID 1671199). Note: nearly all actives have a fitted effect of over 50% in size. Note: potency is the fitted concentration of half-maximal effect. The gist of the method:
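Luminescence readout (relative luminescence units) after luciferin detection reagent, 20 min RT. Preceded by 1 h room-temperature CYP1A2 reaction with NADPH regeneration solution following 10 min compound preincubation with enzyme and proluciferin substrate. Furafylline positive control.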

Assay [13] deals with Voltage-gated inwardly rectifying potassium channel KCNH2 (Homo sapiens) (UniProt Q12809). Nature of the assay: Human Ether-a-go-go-Related Gene (hERG) channel small molecule antagonists: fluorescence cell-based qHTS assay (AID 1671200). Note: nearly all actives have a fitted effect of over 50% in size. Note: potency is the fitted concentration of half-maximal effect. The gist of the method:
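Thallium served as the potassium surrogate; its influx into dye-loaded U2OS cells carrying the channel was measured by fluorescence over 2 min.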
On the technique in general: The hERG channel carries a current that helps repolarise heart muscle cells.

Assay [14] addresses Cytochrome P450 3A4 (Homo sapiens) (UniProt P08684). Nature of the assay: Cytochrome P450 Family 3 Subfamily A Member 4 (CYP3A4) small molecule antagonists: luciferase reporter qHTS assay (AID 1671201). Note: nearly all actives have a fitted effect of over 50% in size. Note: potency is the fitted concentration of half-maximal effect. The gist of the method:
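Relative luminescence units after 20 min with luciferin detection reagent served as read-out. Beforehand, CYP3A4 turned over a proluciferin substrate for 1 h at room temperature with NADPH regeneration, following 10 min compound preincubation.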

Assay [15] deals with Cytochrome P450 2D6 (Homo sapiens) (UniProt P10635). Nature of the assay: Cytochrome P450 Family 2 Subfamily D Member 6 (CYP2D6) small molecule antagonists: luciferase reporter qHTS assay (AID 1671196). Note: nearly all actives have a fitted effect of over 50% in size. Note: potency is the fitted concentration of half-maximal effect. In a few lines: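 Luminogenic proluciferin substrate, CYP2D6 enzyme; 10 min RT preincubation with compound, NADPH regeneration system added, 1 h RT. Stop/detection reagent, 20 min RT, luminescence read (RLU). Signal proportional to CYP activity.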

The target of assay [16] is Cytochrome P450 2C19 (Homo sapiens) (UniProt P33261). Nature of the assay: Cytochrome P450 Family 2 Subfamily C Member 19 (CYP2C19) small molecule antagonists: luciferase reporter qHTS assay (AID 1671197). Note: nearly all actives have a fitted effect of over 65% in size. Note: potency is the fitted concentration of half-maximal effect. The gist of the method: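 Inhibition of CYP2C19 was scored from loss of luminescence in a P450-Glo proluciferin substrate assay, NADPH-started and run 1 h at 37C, with ketoconazole as positive control.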
% is set by controls: 0 for no effect and ±100 for the full control effect.

Cytochrome P450 2C9 (Homo sapiens), sequence (P11712 whole entry, looked up): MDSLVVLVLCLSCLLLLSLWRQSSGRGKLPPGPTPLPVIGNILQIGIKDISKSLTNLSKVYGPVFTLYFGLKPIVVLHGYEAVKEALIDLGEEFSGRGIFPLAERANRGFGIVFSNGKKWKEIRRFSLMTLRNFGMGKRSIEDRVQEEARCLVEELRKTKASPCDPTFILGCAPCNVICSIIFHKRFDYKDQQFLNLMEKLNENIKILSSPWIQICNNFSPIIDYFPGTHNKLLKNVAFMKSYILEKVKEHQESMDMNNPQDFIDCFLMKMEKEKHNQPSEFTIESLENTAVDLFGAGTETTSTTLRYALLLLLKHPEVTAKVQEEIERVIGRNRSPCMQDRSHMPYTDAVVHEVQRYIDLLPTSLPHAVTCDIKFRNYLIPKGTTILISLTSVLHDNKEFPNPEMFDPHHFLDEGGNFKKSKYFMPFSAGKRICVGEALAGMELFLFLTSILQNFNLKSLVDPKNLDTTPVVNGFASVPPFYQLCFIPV
Cytochrome P450 1A2 (Homo sapiens), sequence (P05177 whole entry, looked up): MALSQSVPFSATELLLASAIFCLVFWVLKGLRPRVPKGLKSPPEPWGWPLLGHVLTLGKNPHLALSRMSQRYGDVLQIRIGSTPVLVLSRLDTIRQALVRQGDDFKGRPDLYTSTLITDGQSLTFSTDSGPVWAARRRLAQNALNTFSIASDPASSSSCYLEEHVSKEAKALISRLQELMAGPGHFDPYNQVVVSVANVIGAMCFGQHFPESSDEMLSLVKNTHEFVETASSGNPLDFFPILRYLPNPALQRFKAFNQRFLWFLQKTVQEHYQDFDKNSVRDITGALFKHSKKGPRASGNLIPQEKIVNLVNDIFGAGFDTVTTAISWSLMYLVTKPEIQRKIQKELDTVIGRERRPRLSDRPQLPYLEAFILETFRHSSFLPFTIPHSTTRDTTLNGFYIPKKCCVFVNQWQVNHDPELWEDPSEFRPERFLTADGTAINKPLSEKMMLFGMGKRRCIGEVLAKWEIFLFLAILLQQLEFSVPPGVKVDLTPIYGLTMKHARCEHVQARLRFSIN
Thyrotropin-releasing hormone receptor (Homo sapiens), sequence (P34981 whole entry, looked up): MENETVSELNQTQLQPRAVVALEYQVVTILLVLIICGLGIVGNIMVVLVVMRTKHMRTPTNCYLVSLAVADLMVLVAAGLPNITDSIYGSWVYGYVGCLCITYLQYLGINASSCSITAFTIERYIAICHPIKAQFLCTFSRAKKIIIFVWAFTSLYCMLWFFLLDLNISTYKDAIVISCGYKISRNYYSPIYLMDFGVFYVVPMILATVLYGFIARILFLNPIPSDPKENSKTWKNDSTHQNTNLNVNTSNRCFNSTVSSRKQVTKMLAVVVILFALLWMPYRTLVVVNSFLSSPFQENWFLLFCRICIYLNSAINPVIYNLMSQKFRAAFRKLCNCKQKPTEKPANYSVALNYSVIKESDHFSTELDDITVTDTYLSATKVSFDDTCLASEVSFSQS
Voltage-gated inwardly rectifying potassium channel KCNH2 (Homo sapiens), sequence (Q12809 whole entry, looked up): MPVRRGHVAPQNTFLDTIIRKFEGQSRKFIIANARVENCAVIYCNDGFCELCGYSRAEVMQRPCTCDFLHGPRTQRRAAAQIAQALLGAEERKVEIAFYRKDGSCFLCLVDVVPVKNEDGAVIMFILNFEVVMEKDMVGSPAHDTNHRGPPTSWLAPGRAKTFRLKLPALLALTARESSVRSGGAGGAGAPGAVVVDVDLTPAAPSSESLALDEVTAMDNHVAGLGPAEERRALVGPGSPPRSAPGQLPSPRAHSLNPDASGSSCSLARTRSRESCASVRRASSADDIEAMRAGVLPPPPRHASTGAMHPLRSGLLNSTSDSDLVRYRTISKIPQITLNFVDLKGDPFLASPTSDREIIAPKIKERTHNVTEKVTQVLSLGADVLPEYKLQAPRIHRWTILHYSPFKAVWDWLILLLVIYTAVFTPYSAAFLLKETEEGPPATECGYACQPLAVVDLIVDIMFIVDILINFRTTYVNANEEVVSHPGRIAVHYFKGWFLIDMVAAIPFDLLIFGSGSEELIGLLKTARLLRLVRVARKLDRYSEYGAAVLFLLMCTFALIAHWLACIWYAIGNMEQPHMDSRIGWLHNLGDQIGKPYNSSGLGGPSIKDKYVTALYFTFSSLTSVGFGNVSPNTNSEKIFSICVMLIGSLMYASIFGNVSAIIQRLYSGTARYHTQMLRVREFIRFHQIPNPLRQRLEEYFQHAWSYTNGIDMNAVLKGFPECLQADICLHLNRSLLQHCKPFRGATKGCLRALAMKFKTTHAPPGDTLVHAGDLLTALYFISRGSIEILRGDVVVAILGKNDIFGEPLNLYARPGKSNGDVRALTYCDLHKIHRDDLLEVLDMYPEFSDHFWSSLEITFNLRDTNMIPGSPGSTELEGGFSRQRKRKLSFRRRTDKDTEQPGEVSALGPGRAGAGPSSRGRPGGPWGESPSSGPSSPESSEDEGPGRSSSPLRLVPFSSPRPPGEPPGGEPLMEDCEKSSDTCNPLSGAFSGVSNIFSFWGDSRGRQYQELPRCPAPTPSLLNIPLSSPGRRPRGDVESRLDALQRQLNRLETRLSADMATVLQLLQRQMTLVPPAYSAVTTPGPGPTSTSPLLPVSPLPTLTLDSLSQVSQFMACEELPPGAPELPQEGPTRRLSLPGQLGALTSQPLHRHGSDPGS
Nuclear receptor subfamily 1 group I member 2 (Homo sapiens), sequence (O75469 whole entry, looked up): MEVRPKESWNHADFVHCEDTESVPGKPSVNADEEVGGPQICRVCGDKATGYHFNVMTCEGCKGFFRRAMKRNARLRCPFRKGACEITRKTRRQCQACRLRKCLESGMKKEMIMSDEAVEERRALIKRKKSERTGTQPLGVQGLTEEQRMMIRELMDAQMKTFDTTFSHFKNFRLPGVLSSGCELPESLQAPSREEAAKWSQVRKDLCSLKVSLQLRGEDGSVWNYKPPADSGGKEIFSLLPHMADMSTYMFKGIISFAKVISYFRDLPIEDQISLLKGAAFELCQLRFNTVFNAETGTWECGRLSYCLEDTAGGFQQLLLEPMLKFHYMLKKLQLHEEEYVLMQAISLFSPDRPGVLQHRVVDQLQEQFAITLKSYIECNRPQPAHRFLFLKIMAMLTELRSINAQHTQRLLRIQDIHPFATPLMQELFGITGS
Cytochrome P450 2C19 (Homo sapiens), sequence (P33261 whole entry, looked up): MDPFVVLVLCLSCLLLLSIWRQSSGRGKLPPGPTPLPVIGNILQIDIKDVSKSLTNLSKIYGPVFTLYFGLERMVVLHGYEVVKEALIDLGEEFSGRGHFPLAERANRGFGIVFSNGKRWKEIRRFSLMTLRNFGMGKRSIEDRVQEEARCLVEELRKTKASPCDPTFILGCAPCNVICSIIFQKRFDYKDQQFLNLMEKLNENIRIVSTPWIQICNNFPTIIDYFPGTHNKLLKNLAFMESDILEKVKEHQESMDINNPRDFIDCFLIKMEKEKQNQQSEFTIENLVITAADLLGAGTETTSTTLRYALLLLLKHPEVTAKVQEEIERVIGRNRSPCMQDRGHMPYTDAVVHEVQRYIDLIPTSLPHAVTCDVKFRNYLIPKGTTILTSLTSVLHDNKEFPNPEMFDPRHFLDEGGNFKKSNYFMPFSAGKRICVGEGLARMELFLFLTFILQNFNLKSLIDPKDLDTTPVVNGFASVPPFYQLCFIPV
Cytochrome P450 3A4 (Homo sapiens), sequence (P08684 whole entry, looked up): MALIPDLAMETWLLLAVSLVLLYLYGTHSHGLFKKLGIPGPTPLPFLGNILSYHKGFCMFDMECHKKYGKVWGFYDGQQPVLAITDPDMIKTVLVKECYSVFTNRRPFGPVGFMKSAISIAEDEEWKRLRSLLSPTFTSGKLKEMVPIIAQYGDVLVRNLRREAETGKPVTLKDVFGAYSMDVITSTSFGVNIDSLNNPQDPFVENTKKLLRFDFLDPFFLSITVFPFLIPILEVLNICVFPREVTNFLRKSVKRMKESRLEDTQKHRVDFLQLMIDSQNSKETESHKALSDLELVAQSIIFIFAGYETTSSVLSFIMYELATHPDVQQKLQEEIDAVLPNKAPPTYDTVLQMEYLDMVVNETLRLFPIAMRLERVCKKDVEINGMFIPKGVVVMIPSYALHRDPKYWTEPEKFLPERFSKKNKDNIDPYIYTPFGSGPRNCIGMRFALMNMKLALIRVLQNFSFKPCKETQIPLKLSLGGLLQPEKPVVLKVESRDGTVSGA
Cytochrome P450 2D6 (Homo sapiens), sequence (P10635 whole entry, looked up): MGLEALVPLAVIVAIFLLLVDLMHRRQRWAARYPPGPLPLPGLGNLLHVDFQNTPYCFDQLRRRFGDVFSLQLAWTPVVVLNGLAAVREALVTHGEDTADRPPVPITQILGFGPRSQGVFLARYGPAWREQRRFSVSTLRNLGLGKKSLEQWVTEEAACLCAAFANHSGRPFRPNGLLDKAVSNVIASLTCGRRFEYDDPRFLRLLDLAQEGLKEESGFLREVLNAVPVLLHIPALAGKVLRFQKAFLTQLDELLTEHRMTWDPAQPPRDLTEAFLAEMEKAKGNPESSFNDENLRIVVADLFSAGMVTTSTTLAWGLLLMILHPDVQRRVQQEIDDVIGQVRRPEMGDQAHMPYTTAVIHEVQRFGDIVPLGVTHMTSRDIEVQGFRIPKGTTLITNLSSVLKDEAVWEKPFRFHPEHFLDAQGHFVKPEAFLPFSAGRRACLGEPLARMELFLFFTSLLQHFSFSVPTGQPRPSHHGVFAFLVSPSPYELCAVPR
Nuclear receptor subfamily 1 group I member 2 (Rattus norvegicus), sequence (Q9R1A7 whole entry, looked up): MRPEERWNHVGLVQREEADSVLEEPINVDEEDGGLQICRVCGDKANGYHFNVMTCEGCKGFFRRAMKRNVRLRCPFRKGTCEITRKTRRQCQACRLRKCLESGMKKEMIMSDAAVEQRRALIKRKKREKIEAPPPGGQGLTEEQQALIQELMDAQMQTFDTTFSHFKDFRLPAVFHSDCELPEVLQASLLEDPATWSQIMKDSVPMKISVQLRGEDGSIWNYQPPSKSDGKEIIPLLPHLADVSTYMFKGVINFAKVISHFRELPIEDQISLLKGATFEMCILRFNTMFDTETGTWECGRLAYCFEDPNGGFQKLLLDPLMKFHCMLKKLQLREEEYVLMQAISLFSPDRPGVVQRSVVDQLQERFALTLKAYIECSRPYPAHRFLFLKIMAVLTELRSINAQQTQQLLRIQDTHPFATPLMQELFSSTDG

For `C[N+]1(C)CCC(=C(c2ccccc2)c2ccccc2)CC1`, the Potency result in assay [1], in assay [2], in [3], in assay [4], in assay [6] and in assay [7] was “inactive” each time. Also, the Potency result in [9], in assay [10], in assay [11], in assay [12] and in assay [14] was “inactive” in each case. In addition, in [5], the outcome was inactive. Further, the max activation in assay [8] was -1.49%. Moreover, the Potency in assay [13] is 8.49 µM (active).
In the case of `CC(CCc1ccc2c(c1)OCO2)NN` (centres undefined), the Potency result in assay [1], in assay [2], in assay [3], in assay [4], in [6] and in assay [7] was “inactive” throughout. Further, the Potency result in assay [13] is “inactive”. Besides, in assay [5], the outcome was inactive. For the same compound, the Potency is 30.9 µM (active) in [15], 38.9 µM (active) in [16], 15.5 µM (active) in assay [11] and 1.44 µM (active) in assay [12].
As to `C[N+](C)(C)CCOC(N)=O`, the Potency in [1] was 3.38 µM (active). Besides, the Potency entry in assay [2], in [3], in assay [4], in [6], in [7] and in assay [9] was “inactive” throughout. Also, the Potency result in assay [10], in assay [11], in assay [12], in assay [13] and in [14] was “inactive” in each case. In addition, the outcome in assay [5] was inactive. Further, the max activation in assay [8] was 0.11%.
On to `CCCCCCCCCCOS(=O)(=O)O`, for which the Potency result in assay [1], in assay [2], in assay [3], in [4], in [6] and in assay [16] was “inactive” throughout. For the same compound, the Potency result in [12], in assay [13] and in assay [14] was “inactive” each time. Further, in [5], the compound was classed as inactive. For the same compound, the Potency in assay [11] was 44.6 µM (active).
For the compound `CC#N`, the Potency entry in assay [1], in assay [2], in assay [3], in assay [4], in assay [6] and in [7] was “inactive” each time. Besides, the Potency entry in assay [15], in assay [16], in [11], in assay [12], in [13] and in [14] was “inactive” each time. Further, in assay [5], the call was inactive.
For the compound `O=[N+]([O-])c1cccc(S(=O)(=O)NCCNS(=O)(=O)c2cccc([N+](=O)[O-])c2)c1`, the Potency result in [1], in assay [2], in [3], in assay [4], in assay [6] and in assay [12] was “inactive” each time. Also, the outcome in assay [5] was inactive. Also, the Potency in assay [9] is 7.94 µM (active); in assay [10], 14.1 µM (active); in assay [11], 8.71 µM (active).
Consider `CC(C)(C)C(=O)O`, for which the Potency result in assay [1], in assay [2], in [3], in [4], in assay [6] and in assay [15] was “inactive” throughout. Besides, the Potency entry in assay [11], in [13] and in assay [14] was “inactive” each time. Moreover, the compound was classed as inactive in assay [5].
For `ON(Cc1ccccc1)Cc1ccccc1`, the Potency entry in assay [1], in [2], in assay [3], in assay [4], in assay [6] and in assay [13] was “inactive” throughout. Besides, in assay [5], the compound was classed as inactive. Moreover, the Potency is 34.4 µM (active) in assay [7], 5.64 µM (active) in assay [12] and 10 µM (active) in [14].
For `O=C(O)c1ccccc1NCCc1ccccc1`, the Potency result in assay [1], in assay [2], in assay [3], in [4], in assay [6] and in assay [16] was “inactive” throughout. Also, in assay [13], the Potency result is “inactive”. Also, the call in assay [5] was inactive. In addition, the Potency in [7] was 23.7 µM (active); in assay [11], 13.8 µM (active).
